Results published in PubChem BioAssay AID1159580 (chemical genetic matrix, 2015).
In all, about 5,500 compounds went through this assay and about 2,000 (36%) were called active. Inconclusive results (about 18%) are left out. Cut-off read from the data, not from the text of the source: active = normalized growth mostly below about 0.91 (no sharp cut-off); inconclusive = no clear call, values can overlap the other calls; inactive = mostly above about 0.92. This is one part of the list.

Assay: chemical genetic growth profiling, strain panel (AID 1159580);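 note: tested at 20 µM; growth read once vehicle control cultures reached saturation at 30 °C; 1 = growth at the plate median or of vehicle wells; lower values mean less growth of the strain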
Conditions: growth OD

Measured: normalized growth

CC(=O)[C@@]1(O)CCC2C3C[C@H](C)C4=CC(=O)C=CC4(C)[C@@]3(F)[C@@H](O)C[C@@]21C (stereo partly drawn)
inactive: S. cerevisiae deletion strains, locus YJR066W, strain TOR1, active compounds read low 0.936 | S. cerevisiae deletion strains, locus YKL009W, strain mrt4, active compounds read low 1.01 | S. cerevisiae deletion strains, locus YKL068W, active compounds read low 1.01 | S. cerevisiae deletion strains, locus YKL085W, strain MDH1 (second series), active compounds read low 1.01 | S. cerevisiae deletion strains, locus YKL085W, strain MDH1, active compounds read low 1.01 | S. cerevisiae deletion strains, locus YKL160W, strain elf1, active compounds read low 0.976 | S. cerevisiae deletion strains, locus YKL190W, strain CNB1, active compounds read low 0.988 | S. cerevisiae deletion strains, locus YKR001C, strain vps1, active compounds read low 0.987 | S. cerevisiae deletion strains, locus YKR026C, strain gcn3, active compounds read low 0.982 | S. cerevisiae deletion strains, locus YKR091W, strain srl3, active compounds read low 0.956 | S. cerevisiae deletion strains, locus YLL001W, strain dnm1, active compounds read low 1.01 | S. cerevisiae deletion strains, locus YLL026W, active compounds read low 0.979 | S. cerevisiae deletion strains, locus YLL041C, strain sdh2, active compounds read low 0.988 | S. cerevisiae deletion strains, locus YLR027C, strain aat2, active compounds read low 0.978 | S. cerevisiae deletion strains, locus YLR039C, strain RIC1, active compounds read low 1.03 | S. cerevisiae deletion strains, locus YLR058C, strain SHM2, active compounds read low 1.01 | S. cerevisiae deletion strains, locus YLR102C, strain apc9, active compounds read low 1 | S. cerevisiae deletion strains, locus YLR113W, strain HOG1, active compounds read low 0.988 | S. cerevisiae deletion strains, locus YLR221C, strain rsa3, active compounds read low 0.968 | S. cerevisiae deletion strains, locus YLR258W, strain gsy2, active compounds read low 0.971 | S. cerevisiae deletion strains, locus YLR262C, strain YPT6 (second series), active compounds read low 0.981 | S. cerevisiae deletion strains, locus YLR262C, strain YPT6, active compounds read low 0.98 | S. cerevisiae deletion strains, locus YLR268W, strain sec22, active compounds read low 0.991 | S. cerevisiae deletion strains, locus YLR320W, strain mms22, active compounds read low 0.962 | S. cerevisiae deletion strains, locus YLR330W, strain CHS5, active compounds read low 1 | S. cerevisiae deletion strains, locus YLR342W, strain FKS1 (second series), active compounds read low 0.992 | S. cerevisiae deletion strains, locus YLR342W, strain FKS1, active compounds read low 0.979 | S. cerevisiae deletion strains, locus YLR357W, strain rsc2, active compounds read low 0.951 | S. cerevisiae deletion strains, locus YLR370C, strain arc18, active compounds read low 0.982 | S. cerevisiae deletion strains, locus YLR371W, strain rom2, active compounds read low 1 | S. cerevisiae deletion strains, locus YLR384C, strain iki3, active compounds read low 0.981 | S. cerevisiae deletion strains, locus YLR418C, strain cdc73, active compounds read low 1.02 | S. cerevisiae deletion strains, locus YML016C, strain PPZ1, active compounds read low 1 | S. cerevisiae deletion strains, locus YML032C, strain rad52, active compounds read low 0.996 | S. cerevisiae deletion strains, locus YML120C, strain ndi1, active compounds read low 0.954 | S. cerevisiae deletion strains, locus YML124C, strain tub3, active compounds read low 1.01 | S. cerevisiae deletion strains, locus YMR058W, strain fet3, active compounds read low 0.983 | S. cerevisiae deletion strains, locus YMR078C, strain ctf18, active compounds read low 1 | S. cerevisiae deletion strains, locus YMR125W, strain sto1, active compounds read low 0.965 | S. cerevisiae deletion strains, locus YMR129W, active compounds read low 0.964 | S. cerevisiae deletion strains, locus YMR205C, strain PFK2, active compounds read low 0.975 | S. cerevisiae deletion strains, locus YMR223W, strain ubp8, active compounds read low 1.04 | S. cerevisiae deletion strains, locus YMR231W, strain pep5, active compounds read low 0.973 | S. cerevisiae deletion strains, locus YMR307W, strain GAS1, active compounds read low 0.976 | S. cerevisiae deletion strains, locus YNL067W, strain RPL9B, active compounds read low 0.993 | S. cerevisiae deletion strains, locus YNL071W, strain lat1, active compounds read low 0.972 | S. cerevisiae deletion strains, locus YNL128W, strain TEP1, active compounds read low 1.01 | S. cerevisiae deletion strains, locus YNL153C, strain GIM3, active compounds read low 0.992 | S. cerevisiae deletion strains, locus YNL183C, strain NPR1, active compounds read low 0.942 | S. cerevisiae deletion strains, locus YNL209W, strain ssb2, active compounds read low 0.98 | S. cerevisiae deletion strains, locus YNL233W, strain BNI4, active compounds read low 1 | S. cerevisiae deletion strains, locus YNL248C, strain rpa49, active compounds read low 0.914 | S. cerevisiae deletion strains, locus YNL250W, strain rad50, active compounds read low 1.03 | S. cerevisiae deletion strains, locus YNL271C, strain bni1, active compounds read low 1.02 | S. cerevisiae deletion strains, locus YNL298W, strain CLA4, active compounds read low 0.999 | S. cerevisiae deletion strains, locus YNL307C, strain MCK1, active compounds read low 1.02 | S. cerevisiae deletion strains, locus YNL322C, strain KRE1 (second series), active compounds read low 0.955 | S. cerevisiae deletion strains, locus YNR049C, strain mso1, active compounds read low 0.951 | S. cerevisiae deletion strains, locus YNR052C, strain pop2, active compounds read low 1.01 | S. cerevisiae deletion strains, locus YOL012C, strain htz1 0.807 | S. cerevisiae deletion strains, locus YOL147C, strain pex11, active compounds read low 1.01 | S. cerevisiae deletion strains, locus YOR001W, strain rrp6, active compounds read low 0.971 | S. cerevisiae deletion strains, locus YOR061W, strain CKA2, active compounds read low 1.01 | S. cerevisiae deletion strains, locus YOR069W, strain VPS5, active compounds read low 1 | S. cerevisiae deletion strains, locus YOR070C, strain gyp1, active compounds read low 0.986 | S. cerevisiae deletion strains, locus YOR080W, strain dia2, active compounds read low 0.975 | S. cerevisiae deletion strains, locus YOR083W, strain WHI5, active compounds read low 0.974 | S. cerevisiae deletion strains, locus YOR106W, strain vam3, active compounds read low 0.977 | S. cerevisiae deletion strains, locus YOR136W, strain idh2, active compounds read low 1 | S. cerevisiae deletion strains, locus YOR144C, strain elg1, active compounds read low 1 | S. cerevisiae deletion strains, locus YOR184W, strain ser1, active compounds read low 1.01 | S. cerevisiae deletion strains, locus YOR231W, strain MKK1, active compounds read low 1 | S. cerevisiae deletion strains, locus YOR265W, strain rbl2, active compounds read low 0.974 | S. cerevisiae deletion strains, locus YOR270C, strain vph1, active compounds read low 0.926 | S. cerevisiae deletion strains, locus YOR290C, strain snf2, active compounds read low 0.944 | S. cerevisiae deletion strains, locus YOR316C, strain cot1, active compounds read low 1.01 | S. cerevisiae deletion strains, locus YPL051W, strain arl3, active compounds read low 0.985 | S. cerevisiae deletion strains, locus YPL055C, strain LGE1, active compounds read low 0.993 | S. cerevisiae deletion strains, locus YPL078C, strain atp4, active compounds read low 0.992 | S. cerevisiae deletion strains, locus YPL106C, strain sse1, active compounds read low 0.922 | S. cerevisiae deletion strains, locus YPL240C, strain hsp82, active compounds read low 0.975 | S. cerevisiae deletion strains, locus YPL256C, strain CLN2, active compounds read low 0.981 | S. cerevisiae deletion strains, locus YPR119W, strain clb2, active compounds read low 1.01 | S. cerevisiae deletion strains, locus YPR141C, strain kar3, active compounds read low 1.01 | S. cerevisiae deletion strains, locus YPR163C, strain tif3, active compounds read low 1.01 | S. cerevisiae deletion strains, locus YPR167C, strain met16, active compounds read low 1.02 | S. cerevisiae deletion strains, strain wtn01, active compounds read low 1.01 | S. cerevisiae strains, strain wild type, active compounds read low 0.987
